Consider 40 molecules from PubChem BioAssay (Tox21).

Records with an inconclusive call do not appear. Values without a mark were called inactive. Activity calls are given as the source filed them. The call rests on the fitted dose curve; in most records, active means well fitted cell-killing curve with a large enough effect in the repeat runs; inconclusive means weak or mixed curves; inactive means no such curve, though single readings can be large or run the other way.
On the % scale 0 is the no-effect control and ±100 the full control effect.

The assay is described as follows: qHTS assay to identify small molecule antagonists of the androgen receptor (AR) signaling pathway - cell viability counter screen (AID 743033; further: nearly all actives have a fitted effect of over 45% in size). To be noted: AR-bla HEK293 viability, CellTiter-Glo luminescence, 16 h; series mostly up to 58.5 µM; activity change, negative = cytotoxicity: at the top concentration. The text has this:
National Center for Advancing Translational Sciences [NCATS]
NIH Chemical Genomics Center [NCGC]
U.S. Environmental Protection Agency [EPA]
National Institutes of Environmental Health Sciences [NIEHS]
National Toxicology Program [NTP]
U.S. Food and Drug Administration [FDA]
Androgen receptor (AR), a nuclear hormone receptor, plays a critical role in AR-dependent prostate cancer and other androgen related diseases. Endocrine disrupting chemicals (EDCs) and their interactions with steroid hormone receptors like AR may cause disruption of normal endocrine function as well as interfere with metabolic homeostasis, reproduction, developmental and behavioral functions. To identify the compounds that inhibit AR signaling, GeneBLAzer AR-UAS-bla-GripTite cell line (Invitrogen, Carlsbad, CA, USA) containing a beta-lactamase reporter gene under control of an Upstream Activator Sequence (UAS) stably integrated into HEK293 cells was used to screen the Tox21 10K compound library. The cytotoxicity of the Tox21 compound library against the AR-bla cell line was tested in parallel by measuring the cell viability using CellTiter-Glo assay in the same wells.
Tox21 Assay Protocol Summary:
AR-bla cells were dispensed at 2,000 cells/5 uL of assay medium per well into black wall/clear-bottom 1536-well plates using a Multidrop Combi (ThermoFisher Scientific, Waltham, MA) dispenser. After the assay plates were incubated at a 37C and 5% CO2 for 4 hr, 23 nL of compounds dissolved in DMSO, positive controls or DMSO only was transferred to the assay plate by a Pintool station (Kalypsys, San Diego, CA), followed by addition of 1 uL of agonist (R1881) in culture medium using a Bioraptr Flying Reagent Dispenser (FRD) workstation (Beckman Coulter, Indianapolis, IN, USA). The plates were incubated at a 37C and 5% CO2 for 16 h. After 1 uL of LiveBLAzerTM B/G FRET substrate was added using a Bioraptr FRD, the plates were incubated at room temperature for 2 h and fluorescence intensity was measured by an Envision plate reader (PerkinElmer, Shelton, CT). For cell viability readout that measures cytotoxicity, 4 ul/well of CellTiter-Glo reagent was added into the assay plates using a Bioraptr FRD. After 30 min incubation at room temperature, the luminescence intensity in the plates was measured using a ViewLux (PerkinElmer) plate reader.
`CCOC(=O)NCCC[Si](OCC)(OCC)OCC`: the “activity change, negative = cytotoxicity” value was -4.52%.
Still for that read-out and setting: in the case of `CC/C=C\CCOC(=O)CCCCC` it was 10%.
As to `CCC(=O)Nc1ccc(O)cc1`, the “activity change, negative = cytotoxicity” value is -5.01%.
Take `CCC/C=C/CO`: the “activity change, negative = cytotoxicity” value is -4.58%.
With `Cc1c(N)cccc1N`, the “activity change, negative = cytotoxicity” value was 3.82% [at 78.9 µM].
As to `O=Cc1ccc(F)c(Br)c1`, the “activity change, negative = cytotoxicity” value was 1.96%.
As for `Cn1cnc2c(F)c(Nc3ccc(Br)cc3Cl)c(C(=O)NOCCO)cc21`, the “activity change, negative = cytotoxicity” value is -5.44%.
As for `CCCCCCCOC(=O)CCC`, the “activity change, negative = cytotoxicity” value is 5.44%.
`CCN(CC)CCOc1ccc(Cc2ccccc2)cc1`: the “activity change, negative = cytotoxicity” value was -4.85%.
Take `CCCCN1C[C@H](O)[C@@H](O)[C@H](O)[C@H]1CO`: the “activity change, negative = cytotoxicity” value is 4.42%.
Take `CCN(CC)C(=O)N(CC)CC`: the “activity change, negative = cytotoxicity” value is -0.045%.
Take `COC(C)CCO` (stereo not given): the “activity change, negative = cytotoxicity” value is 0.282%.
As for `NCCC(O)(P(=O)(O)O)P(=O)(O)O`, the “activity change, negative = cytotoxicity” value is 1.34%.
`CCCOCCC`: the “activity change, negative = cytotoxicity” value was 1.88%.
`CC(C)(C)c1cccc(O)c1`: the “activity change, negative = cytotoxicity” value was -8.88%.
The same measure, in the same setting: the same measure for `COC(=O)N[C@H](C(=O)N[C@@H](Cc1ccccc1)[C@@H](O)CN(Cc1ccc(-c2ccccn2)cc1)NC(=O)[C@@H](NC(=O)OC)C(C)(C)C)C(C)(C)C`: 0.97%; for `C[C@]12CCC(=O)C=C1CC[C@@H]1[C@@H]2CC[C@@]2(C)[C@H]1CC[C@]2(O)C(=O)CO`: -17.3%.
On to `CCCCc1ccc2nc(NC(=O)OC)[nH]c2c1`, for which the “activity change, negative = cytotoxicity” value was 2.49% [at 27 µM].
In the case of `O=C1CCCCC1C1CCCCC1` (stereo not given), the “activity change, negative = cytotoxicity” value is 1%.
For `COc1ccccc1N1CCN(CCCNc2cc(=O)n(C)c(=O)n2C)CC1`, the molecule was classed as inactive.
As for `Nc1ccc2ccccc2c1S(=O)(=O)O`, the “activity change, negative = cytotoxicity” value is -9.14% [at 78.9 µM].
On to `C1CCOC1`, for which the “activity change, negative = cytotoxicity” value is -2.1% [at 78.9 µM].
Regarding `C[C@@H]1CN(c2c(F)c(F)c3c(=O)c(C(=O)O)cn(C4CC4)c3c2F)C[C@H](C)N1`, the “activity change, negative = cytotoxicity” value is 1.82%.
On the same count and under the same terms, the same measure for `Cc1cc(S(=O)(=O)O)c(N)cc1Cl`: 0.225% [at 78.9 µM].
For `NS(=O)(=O)c1cc(-c2nn[nH]n2)c(NCc2cccs2)cc1Cl`, the “activity change, negative = cytotoxicity” value was -0.868%.
`CCCCCCC`: the “activity change, negative = cytotoxicity” value was 0.317% [at 78.9 µM].
As for `NCCCN1CCN(CCCN)CC1`, the “activity change, negative = cytotoxicity” value is -4.65%.
On to `C=O`, for which the call was inactive.
Regarding `CCNCCO`, the “activity change, negative = cytotoxicity” value is -5.75%.
In the case of `Nc1cccc(S(=O)(=O)O)c1`, the “activity change, negative = cytotoxicity” value was 3.58%.
For `OCC(CBr)(CBr)CBr`, the “activity change, negative = cytotoxicity” value was -8.66%.
As to `CC1CN(c2ccccc2)NC1=O` (stereo not given), the “activity change, negative = cytotoxicity” value is -14.4%.
As to `O=C(CC(=O)C(F)(F)F)c1ccccc1`, the “activity change, negative = cytotoxicity” value is -6.39% [at 78.9 µM].
Regarding `COc1ccc(S(=O)(=O)Nc2nnc(CC(C)C)s2)cc1`, the result was inactive.
In the case of `CC1(C)C(=O)N(Cl)C(=O)N1Br`, the “activity change, negative = cytotoxicity” value was 3.16%.
`O=C1CCCCCCCCCCC(=O)OCCO1`: the “activity change, negative = cytotoxicity” value is -22.6%.
On the same count and under the same terms, the same measure for `O=[N+]([O-])c1nccn1CO[C@@H](CO)[C@H](O)CO`: -2.02%; for `CN1CCN(C2=Nc3cc(F)ccc3Cc3ccccc32)CC1`: -9.09%.
Turning to `CC(CNC1CCCCC1)OC(=O)c1ccccc1` (stereo not given), the “activity change, negative = cytotoxicity” value was -29.4% [at 27 µM].
As for `O=C(O)CN(CCN(CC(=O)O)CC(=O)O)CCN(CC(=O)O)CC(=O)O`, the “activity change, negative = cytotoxicity” value is 1.36%.
